Test results published in PubChem BioAssay AID463173 (ICCB-Longwood Screening Facility, Harvard Medical School, 2010).
About 4,300 (8.3%) of roughly 52,000 compounds were called active. What follows is part of a selection rich in actives, with near analogues and random picks from the rest. Values without a mark were called inactive. Cut-off read from the data, not from the text of the source: active = survival mostly below about 52% (no sharp cut-off); inactive = mostly above about 56%.

Tested on: DeltatarO mutant
Test: S. aureus survival, RN4220 and DeltatarO strains – OD600, teichoic acid synthesis inhibitors, primary screen (AID 463173)
Conditions: S. aureus RN4220 wild type/DeltatarO growth, OD600, 18 h, active compounds read low, screened at 18.75 µg/mL (by protocol)

SMILES	survival
Cc1ccc(-n2c(=O)c3c(C)c(C(=O)N(C)C)sc3n(Cc3ccccc3C)c2=O)cc1C	98%
Cc1oc2ncn(C)c(=O)c2c1C(=O)Nc1ccc(F)cc1	72%
Cc1ccc(CN2C(=O)C(=O)c3cc(Br)cc(C)c32)cc1	31% (active)
CN1CCC(OC(=O)COc2ccc(F)cc2)CC1	79%
Cc1ccc(C(=O)COC(=O)CCCC(=O)Nc2cc(C(F)(F)F)ccc2Cl)cc1C	54%
COc1ccccc1/C=C/c1nc(C#N)c(N2CCN(C)CC2)o1	92%
COc1c(C)cc(S(=O)(=O)NCCc2c(C)[nH]c3ccccc23)c(C)c1C	59% (active)
O=C(NCc1ccccc1)c1ccc(CSc2nc3cccnc3n2Cc2cccc(F)c2)cc1	101%
CCCN1CC=C2C(C#N)=C(N)C(C#N)(C#N)C(c3ccc(OCC(N)=O)cc3)C2C1 (configuration not stated)	81%
CC(=O)c1ccc(N2CCN(S(=O)(=O)c3c(C)nc4sc(C)cn4c3=O)CC2)cc1	75%
C=CCc1c(C)nc2nc(SCC(=O)Nc3ccc(C)c(C)c3)nn2c1C	75%
CCCCN(CC)CCCNC(=O)c1cn(CC(C)C)c(=O)c2c1c1ccccc1n2C	115%
CC1CCc2c(sc3nnn(Cc4cccc(C(=O)OC(C)C)c4)c(=O)c23)C1 (configuration not stated)	78%
COc1cccc(CNC(=O)c2ccc3c(c2)N(Cc2ccc(F)cc2Cl)C(=O)c2ccccc2S3)c1	25% (active)
CCCCNC(=O)C1CCC(Cn2c(=O)c3sccc3n(Cc3ccccc3)c2=O)CC1 (configuration not stated)	71%
CCCCOc1ccc(C(=O)N(Cc2ccco2)Cc2ccco2)cc1	94%
CC1=Nc2cc(C(=O)NCCc3ccc(Cl)cc3)ccc2Sc2c(C)ccc(C)c21	74%
COC(=O)c1c(NC(=O)C2c3ccccc3Oc3ccccc32)sc2c1CCC(C)C2 (configuration not stated)	56%
CC(=O)Nc1c(C)nn(-c2ccccc2)c1N1CCC(C(=O)NCc2cccc(F)c2)CC1	6% (active)
COc1ccccc1OCCCn1c(C2CC(=O)N(c3ccc(F)cc3)C2)nc2ccccc21 (configuration not stated)	76%
CCN(CC)CCNC(=O)c1cn(CC)c2ccc(S(=O)(=O)N(C)C3CCCCC3)cc2c1=O	107%
CCc1cccc(NC(=O)Cc2nc(-c3ccc(OC)cc3)no2)c1	77%
